Measured values from PubChem BioAssay.
Active and inactive are the calls of the source.

What was measured:
[1] = binders of probe aFSTL3 on microarray, primary screen, stem cell growth factor project, biochemical, small-molecule microarray, fluorescence 635/667 (AID 1064); conditions: higher = more signal;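 also: measures binding of the biotinylated anti-FSTL3 antibody to printed compounds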
[2] = binders from COS7 lysate, DM2A8 probe, primary screen, torsin A project, cell lysate, small-molecule microarray, fluorescence 635/667 (AID 1065); conditions: higher = more signal, COS7 lysate expressing mutant human TOR1A
[3] = binders of probe aFGF2 on microarray, primary screen, stem cell growth factor project, biochemical, small-molecule microarray, fluorescence 635/667 (AID 1067); conditions: higher = more signal;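 also: measures binding of biotinylated aFGF2 protein to printed compounds on slides; z-score merges feature fluorescence and signal-to-noise across triplicate slides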
[4] = binders of probe aFGF10 on microarray, primary screen, stem cell growth factor project, biochemical, small-molecule microarray, fluorescence 635/667 (AID 1071); conditions: higher = more signal;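 also: score merges 667 nm spot intensity and signal to noise from triplicate slides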
[5] = molecular target: Neurogenic locus notch homolog protein 2 (Homo sapiens) (UniProt Q04721); assay: Notch2 binders on small-molecule microarrays, primary screen, biochemical, small-molecule microarray, 635 nm fluorescence, stem cell growth factors (AID 1073); conditions: Notch2 binding, higher = more signal
[6] = molecular target: Pro-neuregulin-1, membrane-bound isoform (Homo sapiens) (UniProt Q02297); assay: NRG1 binders on small-molecule microarrays, primary screen, psychiatric disease protein project, biochemical, small-molecule microarray, fluorescence 635/667 (AID 1075); conditions: NRG1 binding, 635 nm fluorescence, higher = more signal;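 also: score combines 667 nm spot fluorescence with signal to noise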
[7] = tested on: Neuregulin-1 EGF-like domain; assay: binders of neuregulin-1 EGF-like domain, primary screen, biochemical, small-molecule microarray, 635 nm fluorescence (AID 1081); conditions: small-molecule microarray binding, higher = more signal;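 also: binding of the protein to compounds printed on small-molecule microarray slides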
[8] = FRG1 promoter luciferase signal modulators, primary screen, FRG1 inhibition for FSHD, cell-based, C2C12 myotubes, firefly/Renilla luciferase, luminescence (AID 1084); conditions: higher = more signal, called active from +8 up or from −8 down
[9] = binders of probe aFST on microarray, primary screen, stem cell growth factor project, biochemical, small-molecule microarray, fluorescence 635/667 (AID 1086); conditions: higher = more signal;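 also: score merges 667 nm fluorescence with signal-to-noise of each printed compound spot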
[10] = binders of probe aHhip on microarray, primary screen, stem cell growth factor project, biochemical, small-molecule microarray, fluorescence 635/667 (AID 1087); conditions: higher = more signal;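 also: score merges spot fluorescence at 667nm with spot signal to noise ratio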
[11] = tested on: PRMT1 (protein arginine N-methyltransferase 1); assay: PRMT1 binders on small-molecule microarrays, primary screen, biochemical, small-molecule microarray, 635 nm fluorescence (AID 1088); conditions: small-molecule microarray binding, higher = more signal;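 also: binding of Prmt1 protein to compounds spotted on small-molecule microarray slides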
[12] = yeast growth modulation, basal conditions, primary screen, YJM789 clinical isolate, OD600, 24 h (AID 1089);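 also: growth of clinical yeast isolate S. cerevisiae YJM 789 seeded 1000 cells per well; test concentration not given here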; conditions: S. cerevisiae YJM789 growth, higher = more signal, called active from +8 up or from −8 down
[13] = fission yeast growth modulation, primary screen, strain 972, OD600, 24 h, no modulator (AID 1090);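 also: basal condition with compound alone and no growth modifier present; test concentration not given here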; conditions: S. pombe 972 growth, higher = more signal, called active from +8 up or from −8 down
[14] = S. cerevisiae growth modulation with rapamycin, primary screen, strain BY4716, OD600, 96 h (AID 1091); conditions: higher = more signal, called active from +8 up or from −8 down; also: test concentration not given here
[15] = molecular target: Torsin-1A-interacting protein 2 (Homo sapiens) (UniProt Q8NFQ8); assay: LULL1 binders on small-molecule microarray, primary screen, cell lysate, human LULL1 lysate, 635/667 nm fluorescence (AID 1092); conditions: hLULL1 lysate binding, 635 nm fluorescence, higher = more signal;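 also: probe is lysate of COS7 cells overexpressing human LULL1; score merges per-feature 667 nm fluorescence with signal-to-noise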
[16] = E. coli growth modulation, two-sided OD650, primary screen, E. coli filamentation project, strain DRC41, 24 h (AID 1093); conditions: OD650, 24 h, higher = more signal, called active from +8 up or from −8 down;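 also: MC1000 strain lacking acrAB efflux and sulA so SOS filamentation is blocked; test concentration not given here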
[17] = small-molecule microarray binders of probe aLefty2, primary screen, biochemical, biotinylated probe, 635/667 nm fluorescence (AID 1094); conditions: higher = more signal;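 also: score merges spot fluorescence near 667 nm with spot signal-to-noise ratio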
[18] = tested on: Noggin (protein binding on small-molecule microarray); assay: Noggin binders on small-molecule microarray, primary screen, biochemical, 635/667 nm fluorescence (AID 1095); conditions: 635 nm fluorescence, higher = more signal;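 also: score merges 667 nm feature fluorescence with signal to noise over triplicate slides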
[19] = molecular target: Neurogenic locus notch homolog protein 3 (Homo sapiens) (UniProt Q9UM47); assay: NOTCH3 binders on small-molecule microarray, primary screen, biochemical, 635/667 nm fluorescence (AID 1096); conditions: NOTCH3 binding, 635 nm fluorescence, higher = more signal
[20] = small-molecule microarray binders of probe aEGFR, primary screen, biochemical, biotinylated probe, 635/667 nm fluorescence (AID 1097); conditions: higher = more signal;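 also: probe is a biotinylated anti-EGFR antibody binding compounds printed on slides; score combines fluorescence near 667 nm and signal to noise of each spot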

Neurogenic locus notch homolog protein 3 (Homo sapiens), sequence (Q9UM47 whole entry, looked up): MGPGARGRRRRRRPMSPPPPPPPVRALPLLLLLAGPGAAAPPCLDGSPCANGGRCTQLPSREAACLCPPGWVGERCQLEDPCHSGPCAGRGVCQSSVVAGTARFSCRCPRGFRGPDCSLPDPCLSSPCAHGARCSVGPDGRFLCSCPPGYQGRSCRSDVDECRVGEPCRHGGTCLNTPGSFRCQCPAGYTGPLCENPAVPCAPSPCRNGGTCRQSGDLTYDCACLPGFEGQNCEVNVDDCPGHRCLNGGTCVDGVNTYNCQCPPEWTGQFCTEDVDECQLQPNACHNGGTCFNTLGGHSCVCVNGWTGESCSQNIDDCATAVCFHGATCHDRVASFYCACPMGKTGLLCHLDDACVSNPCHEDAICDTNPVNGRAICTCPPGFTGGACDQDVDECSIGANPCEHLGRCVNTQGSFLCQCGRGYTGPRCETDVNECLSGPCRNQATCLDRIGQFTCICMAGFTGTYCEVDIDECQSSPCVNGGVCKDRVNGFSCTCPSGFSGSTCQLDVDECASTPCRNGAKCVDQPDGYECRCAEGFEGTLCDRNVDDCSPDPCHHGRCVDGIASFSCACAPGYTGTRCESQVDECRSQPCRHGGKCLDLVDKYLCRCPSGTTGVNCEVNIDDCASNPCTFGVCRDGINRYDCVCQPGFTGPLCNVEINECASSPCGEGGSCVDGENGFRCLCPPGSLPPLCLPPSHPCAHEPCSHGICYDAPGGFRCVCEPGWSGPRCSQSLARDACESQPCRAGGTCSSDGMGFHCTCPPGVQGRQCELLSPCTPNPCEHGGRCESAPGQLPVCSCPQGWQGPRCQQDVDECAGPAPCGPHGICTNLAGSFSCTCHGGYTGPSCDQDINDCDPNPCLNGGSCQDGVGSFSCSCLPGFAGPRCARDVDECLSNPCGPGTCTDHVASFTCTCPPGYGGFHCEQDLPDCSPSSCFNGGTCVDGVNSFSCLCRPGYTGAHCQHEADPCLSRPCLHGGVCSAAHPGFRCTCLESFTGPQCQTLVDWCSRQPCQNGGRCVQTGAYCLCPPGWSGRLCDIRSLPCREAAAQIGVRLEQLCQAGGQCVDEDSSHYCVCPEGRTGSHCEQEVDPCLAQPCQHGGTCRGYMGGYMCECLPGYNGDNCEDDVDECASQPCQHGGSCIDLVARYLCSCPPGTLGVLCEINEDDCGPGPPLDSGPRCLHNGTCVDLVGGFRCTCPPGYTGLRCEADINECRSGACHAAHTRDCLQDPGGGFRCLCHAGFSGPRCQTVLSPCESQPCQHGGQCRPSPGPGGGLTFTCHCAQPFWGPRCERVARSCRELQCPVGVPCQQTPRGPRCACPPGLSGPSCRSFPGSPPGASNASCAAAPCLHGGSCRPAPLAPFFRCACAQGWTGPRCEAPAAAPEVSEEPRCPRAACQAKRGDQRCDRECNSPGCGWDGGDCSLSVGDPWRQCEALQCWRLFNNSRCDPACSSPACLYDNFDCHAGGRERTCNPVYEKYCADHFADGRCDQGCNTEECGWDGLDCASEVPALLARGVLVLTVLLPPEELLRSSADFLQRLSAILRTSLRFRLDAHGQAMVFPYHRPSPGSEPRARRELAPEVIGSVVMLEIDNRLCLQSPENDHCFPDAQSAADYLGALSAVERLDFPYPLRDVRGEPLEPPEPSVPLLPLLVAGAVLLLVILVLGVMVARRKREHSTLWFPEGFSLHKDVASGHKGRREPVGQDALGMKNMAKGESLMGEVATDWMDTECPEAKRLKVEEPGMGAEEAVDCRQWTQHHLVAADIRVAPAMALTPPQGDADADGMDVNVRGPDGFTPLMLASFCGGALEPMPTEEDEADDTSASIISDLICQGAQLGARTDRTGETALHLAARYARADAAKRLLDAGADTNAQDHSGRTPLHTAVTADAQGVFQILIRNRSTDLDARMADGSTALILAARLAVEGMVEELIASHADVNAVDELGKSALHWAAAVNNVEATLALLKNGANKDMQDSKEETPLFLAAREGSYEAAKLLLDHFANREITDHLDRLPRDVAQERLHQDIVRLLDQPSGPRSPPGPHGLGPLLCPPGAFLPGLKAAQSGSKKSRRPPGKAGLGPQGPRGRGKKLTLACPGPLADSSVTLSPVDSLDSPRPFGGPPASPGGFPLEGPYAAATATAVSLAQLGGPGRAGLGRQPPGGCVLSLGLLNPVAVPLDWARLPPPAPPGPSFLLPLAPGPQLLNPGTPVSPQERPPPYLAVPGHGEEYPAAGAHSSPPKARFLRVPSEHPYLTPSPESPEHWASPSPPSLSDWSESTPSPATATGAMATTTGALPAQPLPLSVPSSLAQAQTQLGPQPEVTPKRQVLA
Neurogenic locus notch homolog protein 2 (Homo sapiens), sequence (Q04721 whole entry, looked up, canonical isoform): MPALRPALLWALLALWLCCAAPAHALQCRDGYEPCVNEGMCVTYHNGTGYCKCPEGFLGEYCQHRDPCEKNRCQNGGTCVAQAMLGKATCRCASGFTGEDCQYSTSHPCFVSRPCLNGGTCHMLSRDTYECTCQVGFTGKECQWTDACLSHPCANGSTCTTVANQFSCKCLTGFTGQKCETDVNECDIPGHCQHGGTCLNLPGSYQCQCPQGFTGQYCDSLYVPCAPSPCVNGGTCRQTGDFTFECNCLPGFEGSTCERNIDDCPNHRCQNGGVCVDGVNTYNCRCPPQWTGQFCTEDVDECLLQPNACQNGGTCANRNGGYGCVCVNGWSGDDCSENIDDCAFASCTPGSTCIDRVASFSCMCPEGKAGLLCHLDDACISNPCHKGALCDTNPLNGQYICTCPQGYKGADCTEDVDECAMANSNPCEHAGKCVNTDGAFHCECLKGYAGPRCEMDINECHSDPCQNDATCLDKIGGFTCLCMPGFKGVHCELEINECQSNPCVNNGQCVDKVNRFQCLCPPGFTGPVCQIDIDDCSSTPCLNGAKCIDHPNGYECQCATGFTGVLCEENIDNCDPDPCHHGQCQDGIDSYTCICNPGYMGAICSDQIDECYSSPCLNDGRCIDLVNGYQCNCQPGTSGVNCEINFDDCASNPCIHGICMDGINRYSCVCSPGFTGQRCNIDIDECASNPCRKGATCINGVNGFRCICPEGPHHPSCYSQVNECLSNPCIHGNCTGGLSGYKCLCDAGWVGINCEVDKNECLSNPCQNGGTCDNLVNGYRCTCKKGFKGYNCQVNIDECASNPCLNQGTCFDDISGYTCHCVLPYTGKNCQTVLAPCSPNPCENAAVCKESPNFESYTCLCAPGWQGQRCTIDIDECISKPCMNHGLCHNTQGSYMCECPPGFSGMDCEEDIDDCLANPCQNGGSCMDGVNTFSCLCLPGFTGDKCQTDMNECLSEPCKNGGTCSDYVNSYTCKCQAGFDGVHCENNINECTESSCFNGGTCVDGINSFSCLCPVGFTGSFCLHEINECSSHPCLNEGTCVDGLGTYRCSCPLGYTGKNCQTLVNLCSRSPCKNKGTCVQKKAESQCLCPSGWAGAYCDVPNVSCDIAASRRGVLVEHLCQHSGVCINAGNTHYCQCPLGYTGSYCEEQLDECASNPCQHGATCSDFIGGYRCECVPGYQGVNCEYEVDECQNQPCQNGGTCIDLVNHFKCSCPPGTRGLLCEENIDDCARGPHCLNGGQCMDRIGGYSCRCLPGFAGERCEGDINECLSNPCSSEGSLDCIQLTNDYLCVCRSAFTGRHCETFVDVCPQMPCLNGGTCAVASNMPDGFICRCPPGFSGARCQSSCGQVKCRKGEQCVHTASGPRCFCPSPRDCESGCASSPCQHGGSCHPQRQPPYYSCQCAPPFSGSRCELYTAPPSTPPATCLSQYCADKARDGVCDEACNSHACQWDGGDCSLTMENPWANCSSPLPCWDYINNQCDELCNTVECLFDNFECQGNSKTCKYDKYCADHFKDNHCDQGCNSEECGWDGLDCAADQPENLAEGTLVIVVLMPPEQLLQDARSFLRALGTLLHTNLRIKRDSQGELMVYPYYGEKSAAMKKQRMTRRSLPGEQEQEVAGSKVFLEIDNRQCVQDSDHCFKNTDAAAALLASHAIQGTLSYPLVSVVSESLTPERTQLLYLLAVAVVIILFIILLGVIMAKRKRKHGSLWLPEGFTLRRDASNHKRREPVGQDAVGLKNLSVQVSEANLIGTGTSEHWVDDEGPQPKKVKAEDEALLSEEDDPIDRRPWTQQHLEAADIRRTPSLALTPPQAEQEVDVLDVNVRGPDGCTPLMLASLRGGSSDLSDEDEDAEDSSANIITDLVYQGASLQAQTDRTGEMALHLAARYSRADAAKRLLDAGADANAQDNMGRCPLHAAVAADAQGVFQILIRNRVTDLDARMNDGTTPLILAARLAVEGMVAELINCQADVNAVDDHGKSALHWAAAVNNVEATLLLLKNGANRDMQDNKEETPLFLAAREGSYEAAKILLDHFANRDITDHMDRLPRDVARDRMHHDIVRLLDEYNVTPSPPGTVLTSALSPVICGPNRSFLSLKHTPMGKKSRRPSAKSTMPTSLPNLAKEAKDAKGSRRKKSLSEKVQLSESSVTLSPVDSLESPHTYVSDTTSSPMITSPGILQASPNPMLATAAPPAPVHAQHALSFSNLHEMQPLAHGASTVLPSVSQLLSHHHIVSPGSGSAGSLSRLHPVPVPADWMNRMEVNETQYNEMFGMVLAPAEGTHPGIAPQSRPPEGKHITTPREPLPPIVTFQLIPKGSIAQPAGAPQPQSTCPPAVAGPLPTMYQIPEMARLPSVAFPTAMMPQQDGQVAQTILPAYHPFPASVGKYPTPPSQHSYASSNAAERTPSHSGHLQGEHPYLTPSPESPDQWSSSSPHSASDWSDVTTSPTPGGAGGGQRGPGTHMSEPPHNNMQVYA

Row | SMILES | composite z-score [1] | composite z-score [2] | composite z-score [3] | composite z-score [4] | composite z-score [5] | composite z-score [6] | composite z-score [7] | z-score [8] | composite z-score [9] | composite z-score [10] | composite z-score [11] | z-score [12] | z-score [13] | z-score [14] | composite z-score [15] | z-score [16] | composite z-score [17] | composite z-score [18] | composite z-score [19] | composite z-score [20]
1 | O=C1O[C@@H](c2ccccc2)[C@@H](c2ccccc2)N2[C@@H](c3ccc(OCCO)cc3)[C@]3(C(=O)Nc4ccc(C#CC5(O)CCCCCC5)cc43)[C@@H](C(=O)NC[C@H](O)c3ccccc3)[C@H]12 | 0.0882 | 1 | -0.0258 | 1.06 | 1.42 | 1.43 | 1.26 | -0.222 (inactive) | 0.934 | -0.191 | 1.55 | 1.24 (inactive) | 1.21 (inactive) | 5.49 (inactive) | 2.3 | 3.13 (inactive) | 0.0844 | 0.982 | 1.04 | -0.0332
2 | Cc1ccc(S[C@]2(C(=O)NC3CC3)CC(=O)N(Cc3ccccc3C(F)(F)F)[C@@H]2c2ccc(CO)cc2I)cc1 | 1.38 | 0.15 | -0.0139 | 0.152 | -1.13 | 0.37 | 1.2 | -0.967 (inactive) | 0.0584 | 0.219 | 0.279 | -1.31 (inactive) | -4.68 (inactive) | 2.34 (inactive) | 1.1 | -0.195 (inactive) | 0.244 | -0.536 | -0.654 | -0.0899
3 | COc1ccc([Si](C)(C)[C@@H]2[C@@H](CCn3cc(CCO)nn3)O[C@]3(C(=O)N(Cc4ccc(N5C(=O)c6cccc7cccc5c67)cc4)c4ccccc43)[C@H]2C)cc1 | -0.279 | 0.749 | -0.0656 | -0.0139 | 0.142 | 1.26 | 0.742 | -3.48 (inactive) | 0.299 | 0.154 | 1.51 | 0.0277 (inactive) | 0.858 (inactive) | 12.7 (active) | 0.986 | 2.61 (inactive) | -0.0564 | 0.376 | 0.802 | -0.0138
4 | O=C1O[C@H](c2ccccc2)[C@H](c2ccccc2)N2[C@H]1[C@@H](C(=O)NC[C@H](O)c1ccccc1)[C@]1(C(=O)Nc3ccc(C#CC4(O)CCCCCC4)cc31)[C@H]2c1ccc(O)cc1 | 0.0879 | 0.705 | -0.0529 | 0.676 | 1.47 | 1.62 | 1.34 | -0.0847 (inactive) | 0.837 | 0.131 | 1.58 | -0.307 (inactive) | -1.14 (inactive) | 0.393 (inactive) | 1.41 | 1.69 (inactive) | 0.113 | 0.927 | 1.1 | 0.0425
5 | C=C(/C(=C/C[C@H](OC(=O)c1ccncc1)c1cccc(OCCO)c1)c1cc(C(=O)OC)ccc1OC)C(C)C | -0.0743 | 1.66 | -0.113 | 0.382 | 0.191 | -0.389 | 0.73 | -1.23 (inactive) | -0.179 | -0.0631 | 1.26 | 0.195 (inactive) | -0.382 (inactive) | 0.947 (inactive) | 1.23 | 1.22 (inactive) | -0.192 | 0.126 | 0.436 | -0.112
6 | COCCOC(=O)N1C(=O)[C@@]2(c3cc(C#CCNC(N)=O)ccc31)[C@H](C(=O)NC[C@H](O)c1ccccc1)[C@H]1C(=O)O[C@H](c3ccccc3)[C@H](c3ccccc3)N1[C@@H]2c1ccc(O)cc1 | 0.464 | 0.256 | -0.031 | 0.462 | -0.26 | 0.8 | 0.442 | 0.803 (inactive) | 0.24 | -0.191 | 1.54 | -0.124 (inactive) | -2.42 (inactive) | 0.893 (inactive) | 1.5 | 2 (inactive) | -0.104 | 0.737 | 0.698 | -0.132
7 | [N-]=[N+]=NCc1ccccc1C[C@]1(C(=O)NCc2ccccc2)N=C(c2ccc(OCCCO)cc2)O[C@H]1c1ccccc1 | 1.45 | 1.21 | 0.135 | 0.17 | 1.15 | 0.994 | 0.97 | -2.74 (inactive) | 0.407 | -0.224 | 0.544 | 2.2 (inactive) | 2.85 (inactive) | 35.5 (active) | 2.47 | 1.85 (inactive) | 0.52 | -0.577 | 0.224 | 0.1
8 | Cc1ccc(S[C@]2(C(=O)NCC(C)C)CC(=O)N(C(C)C)[C@@H]2c2ccc(CO)cc2)cc1 | -1.02 | -0.691 | -0.083 | -0.293 | -0.625 | -0.517 | -0.0249 | -0.781 (inactive) | 0.272 | 0.271 | 0.493 | 0.588 (inactive) | -2.12 (inactive) | -0.942 (inactive) | -0.219 | 0.538 (inactive) | -0.0193 | -0.197 | -0.534 | -0.175
9 | CC(C)(C)OC(=O)CC[C@@]1(C(=O)N2CCOCC2)N=C(c2ccc(OCCCO)cc2)O[C@@H]1c1ccccc1 | 1.19 | 0.426 | 0.088 | 0.435 | 1.07 | 2.16 | 1.36 | -1.79 (inactive) | 0.517 | 0.28 | 1.58 | 0.153 (inactive) | -0.0631 (inactive) | 0.248 (inactive) | 3.95 | 1.32 (inactive) | 0.32 | 0.743 | 0.274 | 0.233
10 | C=CCNC(=O)[C@H]1[C@@H]2C(=O)O[C@@H](c3ccccc3)[C@@H](c3ccccc3)N2[C@@H](c2ccccc2OCCO)[C@]12C(=O)N(C(=O)OCCOC)c1ccc(C#CCCO)cc12 | 1.61 | 1.31 | 0.0603 | 0.853 | 0.83 | 0.79 | 1.11 | -4.05 (inactive) | 1.24 | 0.511 | 1.43 | 0.827 (inactive) | -3.06 (inactive) | 3.43 (inactive) | 1.36 | 1.68 (inactive) | 0.994 | 1.59 | 1.12 | 0.596
